Test results as given in PubChem BioAssay (NCATS).
Records with an inconclusive call do not appear. Activity calls are given as the source filed them. The call rests on the fitted dose curve; in most records, active means well fitted inhibition curve with a large enough effect; inconclusive means small, poorly fitted or top-dose-only effect; inactive means flat fitted curve, though single readings scatter.

molecular target: Lysine-specific demethylase 5B (Homo sapiens) (UniProt Q9UGL1); assay: Optimization screen for KDM5B Histone Demethylases FDH coupled qHTS against the LOPAC library (AID 1347166); settings: KDM5B demethylation, FDH-coupled NADH fluorescence (FDH is formaldehyde dehydrogenase); series mostly up to 57.5 µM
Sequence (Q9UGL1 whole entry, looked up): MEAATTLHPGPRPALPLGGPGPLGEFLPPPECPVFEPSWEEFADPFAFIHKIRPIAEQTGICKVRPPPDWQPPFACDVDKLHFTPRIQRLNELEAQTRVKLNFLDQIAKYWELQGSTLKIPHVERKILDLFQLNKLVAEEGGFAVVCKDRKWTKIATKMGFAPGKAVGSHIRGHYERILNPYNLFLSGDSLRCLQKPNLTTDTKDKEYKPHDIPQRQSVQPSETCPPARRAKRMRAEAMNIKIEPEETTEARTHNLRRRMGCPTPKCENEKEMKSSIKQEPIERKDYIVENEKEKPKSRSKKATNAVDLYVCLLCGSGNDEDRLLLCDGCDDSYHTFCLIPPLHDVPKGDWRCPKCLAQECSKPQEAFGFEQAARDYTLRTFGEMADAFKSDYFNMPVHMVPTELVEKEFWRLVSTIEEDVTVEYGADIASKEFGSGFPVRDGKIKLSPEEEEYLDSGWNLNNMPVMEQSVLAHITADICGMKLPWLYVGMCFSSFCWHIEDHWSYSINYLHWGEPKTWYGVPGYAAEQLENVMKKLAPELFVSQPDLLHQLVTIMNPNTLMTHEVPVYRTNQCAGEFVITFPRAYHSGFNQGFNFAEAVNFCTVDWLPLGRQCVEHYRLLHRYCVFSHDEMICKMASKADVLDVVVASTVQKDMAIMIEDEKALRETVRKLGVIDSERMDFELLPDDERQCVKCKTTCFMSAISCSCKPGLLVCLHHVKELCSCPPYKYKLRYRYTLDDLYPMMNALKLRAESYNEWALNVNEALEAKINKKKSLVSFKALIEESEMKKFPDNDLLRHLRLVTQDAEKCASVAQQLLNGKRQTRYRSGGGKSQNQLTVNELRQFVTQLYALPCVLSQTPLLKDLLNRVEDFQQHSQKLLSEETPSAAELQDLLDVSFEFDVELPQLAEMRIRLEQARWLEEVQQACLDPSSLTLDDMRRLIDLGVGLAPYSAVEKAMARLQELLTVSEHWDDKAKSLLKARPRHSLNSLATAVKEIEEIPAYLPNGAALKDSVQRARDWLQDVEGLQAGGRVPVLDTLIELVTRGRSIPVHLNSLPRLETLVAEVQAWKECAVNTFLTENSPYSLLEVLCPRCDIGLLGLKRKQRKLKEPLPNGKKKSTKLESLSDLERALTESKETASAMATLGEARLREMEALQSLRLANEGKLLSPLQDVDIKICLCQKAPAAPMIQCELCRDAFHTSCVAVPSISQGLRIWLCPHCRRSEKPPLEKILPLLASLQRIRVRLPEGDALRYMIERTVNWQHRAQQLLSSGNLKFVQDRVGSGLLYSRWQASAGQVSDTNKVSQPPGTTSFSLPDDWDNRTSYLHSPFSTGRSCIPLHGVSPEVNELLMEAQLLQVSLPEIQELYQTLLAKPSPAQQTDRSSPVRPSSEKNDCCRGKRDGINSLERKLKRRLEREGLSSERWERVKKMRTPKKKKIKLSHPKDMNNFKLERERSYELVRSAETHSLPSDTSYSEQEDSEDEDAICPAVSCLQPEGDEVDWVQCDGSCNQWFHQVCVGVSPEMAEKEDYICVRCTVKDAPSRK
Method in brief: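 KDM5BDeltaAP (200nM final) in 50mM HEPES pH 7.5, 0.01% Tween-20 was preincubated with compound for 10 min at room temperature. A substrate mix of 12.5uM H3K4Me3, 25uM a-ketoglutarate, ascorbate, Fe2+, NAD+ and formaldehyde dehydrogenase was then added. NADH fluorescence (340/450 nm) was read initially and after 30 min.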

Row | Compound | outcome
1 | COc1ccc(/C=C/C(=O)Nc2ccccc2C(=O)O)cc1OC | inactive
2 | O=C(Nc1cccc(C(=O)Nc2ccc(S(=O)(=O)O)c3cc(S(=O)(=O)O)cc(S(=O)(=O)O)c23)c1)Nc1cccc(C(=O)Nc2ccc(S(=O)(=O)O)c3cc(S(=O)(=O)O)cc(S(=O)(=O)O)c23)c1 | inactive
3 | NC(=O)C1=CN(C2OC(COP(=O)(O)OP(=O)(O)OC[C@H]3O[C@@H](n4cnc5c(N)ncnc54)[C@H](OP(=O)(O)O)[C@@H]3O)C(O)C2O)C=CC1 (stereo not given in full) | inactive
4 | COc1ccccc1CNCCCCCCNCCCCCCCCNCCCCCCNCc1ccccc1OC | inactive
5 | N=c1ccn2c(n1)O[C@H]1[C@H](O)[C@@H](CO)O[C@H]12 | inactive
6 | CCC1C(=O)OCC1Cc1cncn1C (stereo not given) | inactive
7 | O=C(Nc1ccccc1)c1cc([N+](=O)[O-])ccc1Cl | inactive
8 | CC(C)ON([C@@H](C(=O)NO)C(C)C)S(=O)(=O)c1ccc(-c2ccccc2)cc1 | inactive
9 | CN1CC(=O)N/C1=N/C(=O)Nc1cccc(Cl)c1 | inactive
10 | CCCCCCCCCCCCCCCCCCNC(=O)OCC(COP(=O)([O-])OCC[n+]1ccsc1)OC (stereo not given) | inactive
11 | Cc1ccccc1CNc1ncnc2c1ncn2C1OC(CO)C(O)C1O (stereo not given) | inactive
12 | Fc1cccc(/C=N/N=C/c2cccc(F)c2)c1 | inactive
13 | CCCCCCCCCCCCCCCC(=O)OC(CC(=O)O)C[N+](C)(C)C (stereo not given) | inactive
14 | CC1OC1P(=O)(O)O (stereo not given) | inactive
15 | COc1cc2c(CCNC(C)=O)c[nH]c2cc1Cl | inactive
16 | O=C(O)c1cc([N+](=O)[O-])ccc1NCCCc1ccccc1 | inactive
17 | OC[C@H]1O[C@@H](n2cnc3c(Nc4ccccc4)ncnc32)[C@H](O)[C@@H]1O | inactive
18 | NC(=O)C(=O)O | inactive
19 | C[N+](C)(C)CC(=O)[O-] | inactive
20 | CN(C)CCCO[C@@H]1[C@H]2OC(C)(C)O[C@H]2O[C@@H]1[C@H](O)CO | inactive
21 | Oc1cc2c(cc1O)CN(C(=S)NCCc1ccc(Cl)cc1)CCC2 | inactive
22 | OC[C@H]1O[C@@H](n2cnc3c(NC4CCCCC4)ncnc32)[C@H](O)[C@@H]1O | inactive
23 | Cc1cc(NC2CCCCC2)nc(-n2nc(C)cc2C)n1 | inactive
24 | NC(N)=NC(=O)c1nc(Cl)c(N2CCCCCC2)nc1N | inactive
25 | CC[C@@H](C)[C@H]1O[C@]2(CC[C@H]1C)C[C@@H]1C[C@@H](CC=C(C)[C@@H](O[C@H]3C[C@H](OC)[C@@H](O[C@H]4C[C@H](OC)[C@@H](O)[C@H](C)O4)[C@H](C)O3)[C@@H](C)C=CC=C3CO[C@@H]4[C@H](O)C(C)=C[C@@H](C(=O)O1)[C@]34O)O2 | inactive
26 | CC1(C)CCC=[N+]1[O-] | inactive
27 | C[C@@H](CN1CCC(Cc2ccccc2)CC1)[C@@H](O)c1ccc(O)cc1 | inactive
28 | c1cnc2c(c1)ccc1cccnc12 | inactive
29 | NCCCCCCCCCCN | inactive
30 | CN1C2CC(OC(=O)[C@H](CO)c3ccccc3)CC1C1OC12 (stereo not given in full) | inactive
